# Screening data as filed in PubChem BioAssay.
# TrxR1 inh-1: blocks rat thioredoxin reductase 1; AID 588453; recombinant rTrxR1, NADPH fluorescence consumption, selenite substrate; Potency, µM (series often up to 114 µM), actives largely listed as inhibitors; O89049; hit rate 1% among 390,000; further: nearly all actives have a fitted effect of over 65% in size
#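 Rat TrxR1 (90 nM in the dispensed reagent) was pre-reduced with 400 uM NADPH for 5 min at room temperature, then incubated with compound for 15 min. After 400 uM selenite was added, NADPH fluorescence (Ex 340/Em 450 nm) was followed for 8 min.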
# TrxR1 substrate: is turned over as a substrate by rat TrxR1 | AID 588456 | hit rate 0.01% among 390,000 | O89049 | purified TrxR1 substrate turnover, NADPH consumption readout | Potency, µM (titrated, usually from 114 µM); further: nearly all actives have a fitted effect of over 50% in size
#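 Rat TrxR1, dispensed at 90 nM, was prereduced with 400 uM NADPH (final) for 5 min at ~22 deg C, then incubated with compound 15 min before 400 uM selenite. A first-read NADPH fluorescence drop versus no-compound background flagged substrates.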
# GALK inhibitor: galactokinase (human) inhibition | Potency, µM (titrated, usually from 57.5 µM), hits mostly inhibitors | Purified GALK, Kinase-Glo residual ATP luminescence | hit rate 0.007% among 270,000
# Target sequence (P51570 whole entry, looked up): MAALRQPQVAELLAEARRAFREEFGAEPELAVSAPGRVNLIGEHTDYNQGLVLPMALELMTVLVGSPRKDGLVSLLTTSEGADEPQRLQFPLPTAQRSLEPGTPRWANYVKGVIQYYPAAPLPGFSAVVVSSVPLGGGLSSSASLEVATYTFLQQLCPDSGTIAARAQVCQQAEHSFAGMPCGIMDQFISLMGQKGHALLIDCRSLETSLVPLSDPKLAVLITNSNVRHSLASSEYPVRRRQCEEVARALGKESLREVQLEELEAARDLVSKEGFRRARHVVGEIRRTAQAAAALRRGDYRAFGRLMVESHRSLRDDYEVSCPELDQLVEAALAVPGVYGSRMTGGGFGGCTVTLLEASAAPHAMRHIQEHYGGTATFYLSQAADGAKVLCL
#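 The enzyme phosphorylates galactose (100 uM) using ATP (35 uM); inhibition is detected as higher residual ATP, quantified by bioluminescence after 1 h reaction at room temperature, pH 8.0.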
# NPSR antagonist: blocks cAMP signaling of the human neuropeptide S receptor. Q6W5P4. CHO-NPSR cells, cAMP TR-FRET, antagonist mode. Potency, µM (doses to about 38.3 µM), most hits filed as inhibitors. hit rate 1% among 220,000. AID 1461; further: nearly all actives have a fitted effect of over 50% in size
# TRb-SRC2 inh: disrupts human TRb binding to SRC2 peptide in AlphaScreen; Potency, µM; shares compounds with TrxR1 inh-1; hit rate 50% among 30; AlphaScreen TRb LBD-SRC2 peptide binding, luminescence; calls by dose curve
# HepG2 tox: reduces HepG2 viability in TRb-SRC2 counter-screen. shares compounds with TrxR1 inh-1. HepG2 viability, ATP luminescence (CellTiter-Glo), 72 h. Potency, µM. hit rate 50% among 40. AID 2447; calls by dose curve
# AR SRC2 FP: AR-SRC2 (human) interaction inhibition, selectivity; AR-LBD Tx-SRC2-3 fluorescence polarization, 3 h; 25 tested, under 10 active; calls only; shares compounds with TrxR1 inh-1; call rule not given here
# PPARg-DRIP2 inh: disrupts human PPARgamma binding to DRIP-2 peptide. shares compounds with TrxR1 inh-1. PPARg LBD / Texas Red DRIP-2 peptide, fluorescence polarization, 3 h. Potency, µM. 25 tested, under 10 active. AID 2449; calls by dose curve
# VDR-SRC2 FP sel: VDR-SRC2 (human) interaction inhibition, selectivity; shares compounds with TrxR1 inh-1; 25 tested, under 10 active; Potency, µM; VDR LBD/SRC2-3 peptide, fluorescence polarization, 3 h; calls by dose curve
# TRb SRC2 FluoFP: TRb-SRC2 (human) inhibition, fluorescein FP confirmation. TRb LBD / fluorescein-SRC2 peptide, fluorescence polarization. 20 tested, under 10 active. Potency, µM. shares compounds with TrxR1 inh-1; call rule not given here
# GR counterassay: counter-screen for TrxR1 inhibitors: human glutathione reductase inhibition. shares compounds with TrxR1 inh-1. purified GR, DTNB reduction absorbance 405 nm kinetic. activity change, negative = inhibition, % at 57.1 µM. 55 tested, under 10 active. AID 652020
# TrxR1 inh-2: rat TrxR1 inhibition, primary screen retest. shares compounds with TrxR1 inh-1. recombinant TrxR1, NADPH fluorescence consumption, selenite substrate. Potency, µM, actives largely listed as inhibitors. hit rate 50% among 55. AID 652023
# TrxR1 insulin MOA: inhibits TrxR1-driven insulin reduction; hit rate 20% among 55; shares compounds with TrxR1 inh-1; Potency, µM; AID 652037; TrxR1 Trx-coupled insulin reduction, NADPH absorbance 340 nm;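 active means compounds with a measured potency under 100 micromolar; inconclusive means filed, but no rule given; inactive means potency at or above that, or unmeasurable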
# TrxR1 inh-3: blocks rat TrxR1 reduction of DTNB; shares compounds with TrxR1 inh-1; purified TrxR1, DTNB reduction, A412; Potency, µM; hit rate 90% among 55;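 active means a half-inhibiting concentration could be measured and was below 100 µM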
# Numbers stand for hits; i = inactive; ? = inconclusive; nt = not tested or not shown; ! = a repeat was not active; [ ] = dose if it differs, or a comment. A selection: hits, their analogues and other compounds. The true share with any hit is near 1.2%. Unless noted, the call rests on the fitted dose curve; in most records, active means well fitted curve in the direction sought with a large enough effect; inconclusive means small, poorly fitted or top-dose-only effect, or another doubt; inactive means no such curve, though single readings can be large; an effect the other way counts as inactive or inconclusive.
SMILES,TrxR1 inh-1,TrxR1 substrate,GALK inhibitor,NPSR antagonist,TRb-SRC2 inh,HepG2 tox,others
CS(=O)(=O)c1ccc(C(=O)OCC(=O)NC(=O)C2CCCCC2)cc1[N+](=O)[O-],3.2µM,i,i,i,0.6µM,23µM,AR SRC2 FP=i;PPARg-DRIP2 inh=22µM;VDR-SRC2 FP sel=i;TRb SRC2 FluoFP=11µM
O=C(COC(=O)c1ccc2ncsc2c1)NC(=O)C1CCCCC1,i,i,nt,nt,i,20µM,TRb SRC2 FluoFP=i
CS(=O)(=O)c1ccc(C(=O)OC(C(=O)NC2C3CC4CC(C3)CC2C4)c2ccccc2)cc1[N+](=O)[O-] (stereo unspecified),nt,nt,nt,nt,nt,10µM,
CC(=O)Nc1cccc(C(=O)OCC(=O)NC(=O)C2CCCCC2)c1,i,i,nt,nt,i,i,TRb SRC2 FluoFP=i
Cc1ccc(CNC(=O)c2cn(C)c(=O)c3c2c2ccccc2n3C)o1,16µM,i,i,i,nt,nt,GR counterassay=i;TrxR1 inh-2=?;TrxR1 insulin MOA=i;TrxR1 inh-3=1.5µM
O=C(NCCNc1ccc([N+](=O)[O-])cc1)c1cccc(Br)c1,i,i,nt,i,nt,nt,
CCC[N+](C)(C)c1ccc(/C=C/c2ccnc3ccccc23)cc1,i,i,nt,nt,nt,nt,
O=C(CSc1ccc2nc(-c3ccccc3)cn2n1)Nc1ccccc1,i,i,nt,nt,nt,nt,
O=C(COC(=O)c1ccc(C(F)(F)F)cc1)NC(=O)C1CCCCC1,i,i,nt,nt,i,i,TRb SRC2 FluoFP=i
COC(OC)C1(CCc2ccccc2)NC(=O)NC1=O (stereo unspecified),i,i,nt,nt,nt,nt,
O=C(O)CCCNc1cc(N2CCN(C3CCCCC3)CC2)c2noc3c2c1C(=O)c1ccccc1-3,i,i,nt,nt,nt,nt,
Cc1cc(C(=O)OCC(=O)NC(=O)C2CCCCC2)ccc1[N+](=O)[O-],i,i,nt,nt,i,?,TRb SRC2 FluoFP=i
CN1c2ccccc2N(C)C1(C)c1cccc2ccccc12,50µM,i,i,i,nt,nt,GR counterassay=i;TrxR1 inh-2=?;TrxR1 insulin MOA=i;TrxR1 inh-3=4.4µM
CCOC(=O)CSc1nc2cc(OCC)ccc2cc1C#N,i,i,i,i,nt,nt,
CCC(C)(C)n1nnnc1C(c1ccc(O)cc1)N1CCc2ccccc2C1 (stereo unspecified),16µM,i,i,i,nt,nt,GR counterassay=i;TrxR1 inh-2=7.5;TrxR1 insulin MOA=i;TrxR1 inh-3=0.24µM
COCCn1nnnc1C(c1ccc(O)c(OC)c1)N1CCc2ccccc2C1 (stereo unspecified),5.6µM,i,i,i,nt,nt,GR counterassay=i;TrxR1 inh-2=4.7;TrxR1 insulin MOA=i;TrxR1 inh-3=0.27µM
Cc1cccc(C(=O)Nc2nnc(S(=O)(=O)N(C)Cc3ccco3)s2)c1,45µM!,i,i,nt,nt,nt,GR counterassay=i;TrxR1 inh-2=?;TrxR1 insulin MOA=?;TrxR1 inh-3=49µM
CN(C)c1ccc(/C=C2\C=Cc3cc([N+](=O)[O-])ccc32)cc1,i,i,nt,nt,nt,nt,
CS(=O)(=O)c1ccc(C(=O)NCC(=O)NC2C3CC4CC(C3)CC2C4)cc1[N+](=O)[O-] (stereo unspecified),nt,nt,nt,nt,3.8µM,22µM,AR SRC2 FP=i;PPARg-DRIP2 inh=i;VDR-SRC2 FP sel=i
Cc1c(Cl)cccc1-n1ncc(C(=O)Nc2ccc(Br)cc2F)c1C1CCNCC1,i,i,nt,nt,nt,nt,
CC1(C)C2CCC1(C)C(NC(=O)COC(=O)c1ccc(S(C)(=O)=O)c([N+](=O)[O-])c1)C2 (stereo unspecified),3.5µM,i,nt,nt,6.8µM,23µM,AR SRC2 FP=i;PPARg-DRIP2 inh=i;VDR-SRC2 FP sel=40µM;TRb SRC2 FluoFP=3.3µM
O=S(=O)(O)CCS,i,i,nt,nt,nt,nt,
COc1cc(C(c2nnnn2C(C)(C)C)N2CCN(c3nc4ccccc4s3)CC2)ccc1O (stereo unspecified),13µM,i,i,i[7.67 µM],nt,nt,GR counterassay=i;TrxR1 inh-2=?;TrxR1 insulin MOA=i;TrxR1 inh-3=0.16µM
COc1cc(C(C2C(=O)CC(C)(C)CC2=O)C2C(=O)CC(C)(C)CC2=O)cc(OC)c1OC,?,i,i,nt,nt,nt,
Cc1ccc(CN2[C@H]3CCCC[C@@H]3OCCS2(=O)=O)cc1,i,i,nt,nt,nt,nt,
CCCN(CCC)c1ccc(/C=C/c2ccnc3ccccc23)cc1,i,i,nt,nt,nt,nt,
